DAX1 inh-1 = inhibits human nuclear receptor DAX1. actives 0.99% (n = 340,000). inhibition, % at 6.75 µM. AID 504766. HEK293 Gal4-DAX1 luciferase reporter, luminescence. P51843;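 active means inhibition above the mean over all tested compounds plus 3 SD, cut at about 4.2% in these data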;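 further: 0% = DAX1-transfected cells with DMSO and 100% = empty-vector control cells with DMSO; inhibition shows as a rise in luminescence from relieved DAX1 repression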
PolyA inhibitor = yeast polyadenylation inhibition | S. cerevisiae SKY197-pL101 polyadenylation reporter, beta-gal luminescence; efflux-impaired pdr1/pdr3 knockout yeast; score 100 = 6 SD above DMSO | activity score, % at 12 µM | actives 0.02% (n = 300,000);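 active means lowest replicate activity score at least 50, where 100 means six control SD above control mean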;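 further: yeast exposed to compound for 9 h at 30 °C; higher score means more reporter readthrough which indicates perturbed polyadenylation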
hcDAF12 agonist = H. contortus DAF-12 activation, primary screen | activation, % at 6.8 µM | AID 652067 | actives 1.4% (n = 370,000) | HEK293 hcDAF-12 lit1-tk-luc reporter, luminescence; 0% DMSO, 100% Δ7-dafachronic acid;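 active means activation above the mean of all tested compounds plus 3 SD, cut at about 5.5% in these data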;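 further: 100% = response to 3 µM Δ7-dafachronic acid high control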
ssDAF12 agonist = activates DAF-12 receptor from parasite S. stercoralis; HEK293 ssDAF-12/GRIP1 lit1-tk-luc reporter, luminescence; % of 3 µM dafachronic acid response; activation, % at 6.8 µM; actives 1% (n = 370,000); AID 652126;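 active means activation above the mean over all tested compounds plus 3 SD, cut at about 0.9% in these data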;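 further: 0% = DMSO-only wells and 100% = 3 µM delta7-dafachronic acid wells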
hgDAF12 agonist = activates the H. glycines DAF-12 receptor ligand-binding domain; AID 687014; activation, % at 6.8 µM; actives 1.8% (n = 370,000); HEK293 GAL4-hgDAF12 UAS-luciferase reporter, agonist luminescence; normalized to butyrate control;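 active means activation above a cutoff set at the mean of all screened compounds plus 3 SD, cut at about 10% in these data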;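 further: 0% = DMSO wells and 100% = sodium butyrate wells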
DAX1 inh-2 = blocks DAX1 repression of SF-1 activated StAR promoter; HEK293T StAR-luciferase reporter, SF-1/DAX-1 repression relief; inhibition, % at 6.8 µM; actives 1.1% (n = 370,000); AID 652010;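 active means inhibition above the mean over all tested compounds plus 3 SD, cut at about 3.6% in these data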;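 further: 0% = DAX-1 cells with DMSO and 100% = cells lacking DAX-1 with DMSO; higher inhibition means more luminescence from relief of DAX-1 repression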
hgDAF12 conf = confirmation of H. glycines DAF-12 agonists; HEK293 GAL4-hgDAF12 luciferase reporter, agonist mode; percent of butyrate response; actives 80% (n = 3,300); AID 743050; shares compounds with hgDAF12 agonist; activation, % at 6.8 µM;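 active means mean activation over triplicate wells above the hit cutoff derived from the earlier primary screen, cut at about 11% in these data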;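 further: 0% = DMSO low control and 100% = 2 mM sodium butyrate high control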
LXR ag 2 = LXR-beta agonism as DAF-12 counter-screen | 3,300 tested, under 10 active | HEK293 Gal4-LXR luciferase reporter, 24 h | AID 743051 | activation, % at 6.8 µM | shares compounds with hgDAF12 agonist;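 active means mean activation of the triplicate above a set limit carried over from the primary screen, none filed active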
Target sequence (P55055 whole entry, looked up, the tested form may be a part): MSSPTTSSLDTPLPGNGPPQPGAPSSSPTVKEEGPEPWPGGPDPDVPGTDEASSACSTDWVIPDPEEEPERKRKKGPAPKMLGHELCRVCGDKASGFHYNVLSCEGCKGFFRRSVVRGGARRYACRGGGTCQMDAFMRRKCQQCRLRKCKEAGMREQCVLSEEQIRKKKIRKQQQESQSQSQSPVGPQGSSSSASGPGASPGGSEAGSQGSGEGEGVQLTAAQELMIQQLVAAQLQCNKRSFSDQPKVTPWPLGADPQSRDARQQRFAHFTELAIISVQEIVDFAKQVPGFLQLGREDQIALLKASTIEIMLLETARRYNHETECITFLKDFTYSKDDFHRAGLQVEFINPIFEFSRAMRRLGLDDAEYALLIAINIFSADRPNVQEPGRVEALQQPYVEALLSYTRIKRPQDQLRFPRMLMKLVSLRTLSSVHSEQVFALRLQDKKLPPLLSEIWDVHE
* hit, by the source's call; . = no result shown. A selection: hits, their analogues and other compounds. The true share with any hit is near 4.1%.

SMILES	DAX1 inh-1	PolyA inhibitor	hcDAF12 agonist	ssDAF12 agonist	hgDAF12 agonist	DAX1 inh-2	hgDAF12 conf	LXR ag 2
COc1cc(OC)cc(C(C)c2ccc(-c3ccccc3)cc2)c1 (centres undefined)	.	.	-2	-1	-2	.	.	.
COCC(C)NC(=O)c1noc2c1CCc1cc(OC)ccc1-2 (centres undefined)	2	-7	1	-2	6	1	.	.
Cc1nnc(NC(=O)c2cccc(F)c2)s1	1	-2	-2	-1	1	0	.	.
CC(C)(C)c1ccc(C(CC(=O)O)NC(=O)Cc2ccccc2)cc1 (centres undefined)	0	0	1	-1	-2	0	.	.
COC(=O)[C@]1(C)N[C@H](CN(C)S(=O)(=O)c2ccc(C(F)(F)F)cc2)[C@@H]2C(=O)N(C)C(=O)[C@@H]21	-1	.	0	-1	-2	0	.	.
O=C(N/N=C/C(Br)=C/c1ccccc1)c1cccs1	4.5*	16	3	1	24*	3	15*	1
Nc1nnc(-c2ccc(Cl)cc2Cl)s1	1	-6	2	-1	15*	1	10	0
Cc1ccccc1S(=O)(=O)Oc1ccc2ccc(O)cc2c1	2	-11	2	-1	9	0	.	.
CC(=O)c1ccc(-c2[nH]c3ccccc3c2CCN2C(=O)c3ccccc3C2=O)cc1	-3	.	0	0	-4	-1	.	.
O=[N+]([O-])c1ccc(O)c(-c2cc(C(F)(F)F)nc(-c3ccccc3)n2)c1	-1	-2	0	-1	1	-2	.	.
O=C(NCCc1ccccc1)NC1CCCCC1	1	-16	5	0	14*	3	10	1
CS(=O)(=O)c1ccc2nc(NC(=O)c3ccco3)sc2c1	0	28	4	-1	15*	3	14*	1
CC(=O)c1cccc(NC(=O)c2ccc(-c3ccccc3[N+](=O)[O-])o2)c1	2	-18	1	-1	14*	2	13*	1
CCOC(=O)[C@@H]1CSCCS(=O)(=O)N1C(=O)[C@H](CCSC)NC(=O)OC(C)(C)C	.	.	2	-1	-1	0	.	.
O=C(O)CC(NC(=O)c1ccccc1NC(=O)c1ccccc1)C(=O)O (centres undefined)	1	7	0	-1	-2	1	.	.
C=CCn1c(=O)c(C(=O)Nc2ccccc2C)c(O)c2ccccc21	0	-4	5	1	4	1	.	.
COC(=O)[C@@]12CCCCC=C1N(CCc1ccc(Cl)cc1)C(=O)[C@H]2CC(=O)NCCCCc1ccccc1	.	.	0	-1	3	-1	.	.
COc1ccc2c3c([nH]c2c1)C1=NCC[C@]12c1ccccc1N=CN2CC3	.	.	2	-1	3	.	.	.
Oc1ccc(-c2csc(-c3cccnc3)n2)c(O)c1	1	-25	0	0	25*	1	20*	1
Cc1cc(O)cc2c1C1CCC3(C)C(O)CCC3C1C=C2 (centres undefined)	2	.	1	-1	2	0	.	.
COc1ccc(C(=O)Nc2cccc(OC(=O)c3ccco3)c2)cc1	-1	-18	4	0	14*	2	14*	1
CCCCN=C(N)NC(=O)c1ccccc1	.	.	-1	-1	3	1	.	.
CCOc1ccc(-c2nnc(NC3=NCCCCC3)o2)cc1	2	1	2	0	15*	1	13*	1
COc1ccc([N+](=O)[O-])cc1NC(=O)c1cc(C)c(C)o1	0	-10	1	-1	0	0	.	.
COc1c(O)ccc(/C=N/NC(=O)c2ccc3c(c2)OCCO3)c1[N+](=O)[O-]	3	8	2	0	15*	2	9	0
SMILES	DAX1 inh-1	PolyA inhibitor	hcDAF12 agonist	ssDAF12 agonist	hgDAF12 agonist	DAX1 inh-2	hgDAF12 conf	LXR ag 2
CC(C)Oc1cccc(-c2csc(N3CCC(C(N)=O)CC3)n2)c1	.	.	3	0	15*	.	9	1
CNc1cncc(-c2ccc(CN(C)C)cc2)n1	.	.	2	-1	16*	4.0*	9	0
CCOC(=O)C1=C(C(=O)OCC)C2N(Cc3ccc(Br)cc3)c3ccccc3[C@@]23C[C@@H](C(=O)OC)N(S(=O)(=O)c2ccc(F)cc2)C3=N1 (some centres undefined)	.	.	1	-2	2	0	.	.
CCC[C@H]1[C@@H](OC(=O)NC(CC)CC)CC[C@@]23CCCN2C(=O)CCC[C@@H]13	.	.	1	-2	0	.	.	.
S=C(Nc1ccccc1Cl)N1CCCC1	1	6	-1	-1	0	0	.	.
c1ccc(-n2cnc3cc(NCc4ccco4)ccc32)cc1	0	-3	2	-1	17*	4.5*	9	0
CC(C)(C)S(=O)(=O)N1Cc2cc(CO)ccc2[C@@H]1CCO	.	.	-1	-1	1	0	.	.
c1ccc(OCc2nnc(-c3ccccc3)o2)cc1	1	8	0	-1	8	3	.	.
O=C(NC1CCCC1)C(C1CC1)n1c(-c2cc3ccccc3[nH]2)nc2ccccc21 (centres undefined)	.	.	6	1.0*	22*	3	14*	0
CC(CNC(=O)[C@@H](Cc1ccccc1)NC(=O)[C@H]1O[C@@H](n2cnc3c(=O)[nH]c(N)nc32)[C@H](O)[C@@H]1O)c1ccccc1 (some centres undefined)	.	.	-1	-2	2	0	.	.
O=C1CSC(=S)N1c1cccc(F)c1	2	-22	0	-2	-2	0	.	.
CN(CC(=O)Nc1ccccc1Cl)C(=O)c1ccc(N2C(=O)CCC2=O)cc1	0	.	-1	-1	-1	1	.	.
O=C(NCC1CCCO1)c1cc(-c2ccc(F)cc2)no1 (centres undefined)	2	-2	4	0	18*	2	19*	0
Fc1ccccc1CSc1ncnc2c1ncn2C1CCCO1 (centres undefined)	-1	.	0	-2	1	3	.	.
CN(C)S(=O)(=O)c1ccc2nc(NC(=O)c3cccs3)sc2c1	4	3	5.6*	1	15*	3.8*	19*	1
Cc1ccc(/C=C/C(=O)Nc2ccccc2C(N)=O)cc1	-1	10	4	0	18*	4.4*	15*	1
COC(=O)C1=C(C)N(C)C(=NCc2cccc(C(F)(F)F)c2)NC1c1cccc(Cl)c1 (centres undefined)	.	.	0	-1	-1	-1	.	.

Screening results as filed in PubChem.
